Results filed as inconclusive are left out. The source made the active and inactive calls. Unless noted, calls follow the shape of the dose curve; as a rule, active = well fitted curve in the direction sought with a large enough effect; inconclusive = small, poorly fitted or top-dose-only effect, or another doubt; inactive = no such curve, though single readings can be large; an effect the other way counts as inactive or inconclusive.
Assays:
[1] = P-glycoprotein substrates identified in KB-3-1 adenocarcinoma cell line, qHTS therapeutic library screen (AID 1346986); details: KB-3-1 parental cells viability, CellTiter-Glo, 72 h; series mostly up to 44.5 µM; also: nearly all actives have a fitted effect of over 60% in size
In short: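 Using luminescence to quantify ATP, parental and P-gp-overexpressing KB cells were compared after 72 h compound titration. KB-8-5-11 was also run with the P-gp inhibitor tariquidar.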

[2] = P-glycoprotein substrates identified in KB-8-5-11 adenocarcinoma cell line, qHTS therapeutic library screen (AID 1346987); details: KB-8-5-11 (P-gp overexpressing) viability, CellTiter-Glo, 72 h; series mostly up to 44.5 µM; also: nearly all actives have a fitted effect of over 65% in size
In short: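 Human cervical adenocarcinoma KB-8-5-11 cells, selected in colchicine to over-express P-gp and assayed without it, were exposed for 72 h to titrated compounds. An ATP-based luminescent viability signal gave AC50.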

[3] = NS1 protein of Zika virus - qHTS assay to identify small molecule inhibitors in human HEK 293 cells (AID 1347053); details: HEK293 ZIKV MR766 infection, NS1 TR-FRET, 24 h; series mostly up to 46.1 µM; also: nearly all actives have a fitted effect of over 55% in size
In short: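 Readout was TR-FRET using paired anti-NS1 antibodies after 24 h infection of HEK 293 cells with ZIKV MR766 (MOI = 0.5). Compound preceded virus by 1 h; reduced signal reflects lower NS1 expression.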

[4] = qHTS for Inhibitors of the Functional Ribonucleoprotein Complex (vRNP) of Lassa (LASV) Arenavirus: LASV Primary Screen - GLuc reporter signal (AID 1347082; calls by dose curve; tested in HEK293 reporter line; also: nearly all actives have a fitted effect of over 60% in size); details: LASV minigenome vRNP, Gaussia luciferase reporter; series mostly up to 57.5 µM
[5] = qHTS for Inhibitors of the Functional Ribonucleoprotein Complex (vRNP) of Lassa (LASV) Arenavirus: Viability assay - alamar blue signal for LASV Primary Screen (AID 1347083; calls by dose curve; tested in HEK293 reporter line; also: nearly all actives have a fitted effect of over 80% in size); details: cell viability, alamar blue fluorescence (LASV minigenome counter-screen); series mostly up to 57.5 µM
[6] = qHTS for Inhibitors of the Functional Ribonucleoprotein Complex (vRNP) of Lymphocytic Choriomeningitis Arenaviruses (LCMV): Viability assay - alamar blue signal for LCMV Primary Screen (AID 1347085; calls by dose curve; tested in HEK293 reporter line; also: nearly all actives have a fitted effect of over 80% in size; also: potency is read from the fitted curve at half-maximal effect); details: alamar blue viability counter-screen, LCMV vRNP screen cells; series mostly up to 57.5 µM
[7] = target: Nucleoprotein (Lymphocytic choriomeningitis virus (strain Armstrong)) (UniProt P09992); assay: qHTS for Inhibitors of the Functional Ribonucleoprotein Complex (vRNP) of Lymphocytic Choriomeningitis Arenaviruses (LCMV): LCMV Primary Screen - GLuc reporter signal (AID 1347086; calls by dose curve; also: nearly all actives have a fitted effect of over 70% in size); details: LCMV minigenome vRNP cell assay, Gaussia luciferase reporter; series mostly up to 57.5 µM
[8] = Identifying Small Molecule Inhibitors of Pancreatic Cancer Stem Cells (A2780, Spheroid) (AID 1259357); details: Potency: A2780 spheroid viability; series mostly up to 46.1 µM;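 also: compound exposure lasted 48 h before the ATP luminescence read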; also: potency is read from the fitted curve at half-maximal effect
In short: (§1)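 Adherent (2D) versus sphere (3D) formats; spheres generated 14 d in SCM beforehand. Compound transferred by pin tool after 4 h, 48 h incubation, CellTiter-Glo endpoint.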

[9] = Identifying Small Molecule Inhibitors of Pancreatic Cancer Stem Cells (Panc1, Spheroid) (AID 1259359); details: Panc1 spheroid cancer stem cell viability;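 also: potency is read from the fitted curve at half-maximal effect; compound exposure lasted 48 h before reading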
In short: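 Cytotoxicity read by CellTiter-Glo luminescence after 48 h compound exposure at 37C; percent activity scaled between DMSO-treated cells and cell-free wells. Spheroid formats used cells pre-formed 14 days in stem cell media on hydrogel.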

[10] = Identifying Small Molecule Inhibitors of Pancreatic Cancer Stem Cells (SN12C, Spheroid) (AID 1259360); details: Potency: SN12C spheroid viability; series mostly up to 46.1 µM; also: potency is read from the fitted curve at half-maximal effect
In short: as §1

[11] = Identifying Small Molecule Inhibitors of Pancreatic Cancer Stem Cells (SN12C, Adherent) (AID 1259358); details: viability/growth inhibition; series mostly up to 46.1 µM;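 also: cell survival measured after 48 h of compound exposure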
In short: (§2)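 Luminescent ATP readout (CellTiter-Glo) quantifies surviving cells after a 48 h drug incubation. Normalization uses DMSO wells as no inhibition and media-only wells as full inhibition; bortezomib served as positive control.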

[12] = Identifying Small Molecule Inhibitors of Pancreatic Cancer Stem Cells (Panc1, Adherent) (AID 1259362); details: Potency: viability; series mostly up to 46.1 µM; also: potency is read from the fitted curve at half-maximal effect
In short: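 Viability is scored by CellTiter-Glo luminescence 48 h after dosing, expressed as percent activity against vehicle and no-cell references. Spheroid formats rely on cells cultured 14 days in stem cell media beforehand.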

[13] = Identifying Small Molecule Inhibitors of Pancreatic Cancer Stem Cells (A278, Adherent) (AID 1259361); details: series mostly up to 46.1 µM; also: nearly all actives have a fitted effect of over 35% in size
In short: as §2

Chain of Nucleoprotein (Lymphocytic choriomeningitis virus (strain Armstrong)) (P09992 whole entry, looked up): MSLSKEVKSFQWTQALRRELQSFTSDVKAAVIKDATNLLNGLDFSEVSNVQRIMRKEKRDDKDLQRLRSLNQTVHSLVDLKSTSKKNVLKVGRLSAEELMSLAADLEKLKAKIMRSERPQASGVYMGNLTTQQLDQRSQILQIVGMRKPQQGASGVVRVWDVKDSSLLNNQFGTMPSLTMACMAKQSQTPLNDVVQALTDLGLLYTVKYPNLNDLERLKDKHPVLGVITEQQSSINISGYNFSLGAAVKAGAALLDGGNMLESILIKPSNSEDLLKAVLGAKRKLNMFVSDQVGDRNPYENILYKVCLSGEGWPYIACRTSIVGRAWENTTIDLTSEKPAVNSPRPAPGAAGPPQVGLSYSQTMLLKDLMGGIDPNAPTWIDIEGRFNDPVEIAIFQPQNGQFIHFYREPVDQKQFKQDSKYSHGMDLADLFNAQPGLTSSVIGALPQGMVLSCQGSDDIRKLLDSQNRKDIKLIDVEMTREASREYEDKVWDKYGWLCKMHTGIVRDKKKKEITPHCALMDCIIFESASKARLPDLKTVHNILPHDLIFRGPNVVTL

CN1CCN(c2ccc([N+](=O)[O-])c3no[n+]([O-])c23)CC1
inactive: Potency [1] | Potency [2] | Potency [3] | Potency [4] | Potency [5] | Potency [6] | Potency [7]

CC1CC(C)C(=O)C(C(O)CC2CC(=O)NC(=O)C2)C1 (stereo not given)
active: Potency [8] 3.82 µM | Potency [9] 2.41 µM | Potency [10] 1.71 µM

CCc1c(C(=O)C(N)=O)c2c(OCC(=O)O)cccc2n1Cc1ccccc1
inactive: Potency [1] | Potency [2] | Potency [3] | Potency [4] | Potency [5] | Potency [6] | Potency [7]

S=C(SSC(=S)N1CCCCC1)N1CCCCC1
inactive: Potency [2]

CCC(=O)OC1CCC2C3CCC4=CC(=O)CC[C@@]4(C)C3CC[C@]12C (stereo not given in full)
inactive: Potency [1] | Potency [3] | Potency [4] | Potency [5] | Potency [6] | Potency [7]

O=C(NCC1CCOCC1)c1cnc(Nc2ccc(Cl)cc2Cl)nc1C(F)(F)F
inactive: Potency [1] | Potency [2] | Potency [3] | Potency [4] | Potency [5] | Potency [6] | Potency [7]

Cc1nc(-c2ccc(-c3ccc(C(=O)N4CCc5cc6c(cc54)C4(CCN(C)CC4)CO6)cc3)c(C)c2)no1
inactive: Potency [11] | Potency [2] | Potency [3] | Potency [4] | Potency [5] | Potency [6] | Potency [7]
active: Potency [12] 16.6 µM

CC(C)(C)[C@]1(O)C[C@@H]2OC(=O)C[C@@]23C(=O)O[C@@H]2OC(=O)[C@H](O)C213 (stereo not given in full)
inactive: Potency [1] | Potency [2] | Potency [3] | Potency [4] | Potency [5] | Potency [6] | Potency [7]

CC(=O)Nc1ccc(OC[C@](C)(O)C(=O)Nc2ccc([N+](=O)[O-])c(C(F)(F)F)c2)cc1
inactive: Potency [8] | Potency [11] | Potency [10] | IC50 (viability decrease) [13] | Potency [12] | Potency [2] | Potency [3] | Potency [4]
active: Potency [6] 10.9 µM

Reference: PubChem BioAssay (NCATS)
